Inconclusive results are not listed. Activity calls are given as the source filed them. Calls follow the shape of the dose curve; as a rule, active = well fitted inhibition curve with a large enough effect; inconclusive = small, poorly fitted or top-dose-only effect; inactive = no such curve, though single readings can be large or run the other way.
Experiment: Primary qHTS for inhibitors of nuclear receptor binding SET domain protein 2 (NSD2) in an RCH-ACV wild type WT cells (2C) (AID 1645877); also: nearly all actives have a fitted effect of over 70% in size
Conditions: RCH-ACV (leukaemia line) NSD2 WT (2C) viability, CellTiter-Glo, 72 h; series mostly up to 44.9 µM
In the case of `C=C1C(=O)OC[C@@H]1C/C=C(\C)CC1CC(C)C(=O)O1` (some centres not stated), the Potency is reported as 23 µM (active). For `CO[C@H]1C[C@@H]2CC[C@@H](C)[C@@](O)(O2)C(=O)C(=O)N2CCCC[C@H]2C(=O)O[C@H]([C@@H](C)C[C@@H]2CC[C@@H](O)[C@H](OC)C2)CC(=O)[C@H](C)/C=C(\C)[C@@H](O)[C@@H](OC)C(=O)[C@H](C)C[C@H](C)/C=C/C=C/C=C/1C`, the Potency was 25.8 µM (active). With `CC(O)C(C)n1ncn(-c2ccc(N3CCN(c4ccc(OCC5COC(Cn6cncn6)(c6ccc(Cl)cc6Cl)O5)cc4)CC3)cc2)c1=O` (configuration not stated) the Potency was “inactive”. With `CCN(CC)CCCCCCNc1cc(OC)cc2c(C)ccnc12` the Potency was 12.9 µM (active). With `C=C1CCCC2(C)CCC(C(C)(C)OC3OC(C)C(O)C(O)C3OC(=O)/C(C)=C\C)CC12` (configuration not stated) the Potency was 10 µM (active). In the case of `CC(=O)O[C@H]1[C@@]2(O)C[C@H](C)[C@H](OC(=O)c3ccccc3)[C@@H]2[C@@H](OC(=O)CO)[C@]2(OC(C)=O)C[C@H]3C(=O)C(C)(C)C[C@@H]3[C@@]1(C)[C@H]2OC(C)=O`, the Potency is reported as “inactive”. With `C=C1C(=O)OC2CC(C)C(CCC(C)O)=CCC12` (configuration not stated) the Potency was 16.3 µM (active). For `COc1ccc2nc3n[nH]c(C)c3c(NCCOCCO)c2c1`, the Potency was 3.25 µM (active). For `C[C@@H]1O[C@@H](O[C@H]2CC[C@@]3(C)C(CC[C@]4(C)C3CC=C3[C@@H]5CC(C)(C)CC[C@]5(C(=O)O[C@@H]5O[C@H](CO)[C@@H](O)[C@H](O)[C@H]5O)CC[C@]34C)[C@]2(C)CO)[C@H](O)[C@H](O[C@@H]2O[C@H](CO)[C@@H](O)[C@H](O)[C@H]2O)[C@H]1O` (some centres not stated), the Potency was 3.46 µM (active). In the case of `C=C1/C(=C/C=C2\CCC[C@]3(C)[C@@H]([C@H](C)/C=C/[C@@H](C)C(C)C)CC[C@@H]23)C[C@@H](O)C[C@@H]1O`, the Potency is reported as 14.5 µM (active). For `C=C1C(=O)O[C@@H]2/C=C(\CO)CC/C=C(\CO)[C@H](OC(C)=O)C(OC(=O)C(C)CC)C12` (some centres not stated), the Potency was 5.02 µM (active). For `CC1(C)CCC(C)(C)c2cc(C#Cc3ccc(C(=O)O)cc3)ccc21`, the Potency was “inactive”. For `C=CC(C)(C)c1[nH]c2ccccc2c1C[C@@H]1NC(=O)[C@H](C)NC1=O`, the Potency was “inactive”. In the case of `CO[C@H]1O[C@@H]2O[C@@]3(C)CCC4[C@H](C)CCC([C@H]1C)[C@]42OO3` (some centres not stated), the Potency is reported as 6.49 µM (active). With `C[C@@H]1O[C@@H](O[C@H]2[C@H](OC(=O)[C@]34CCC(C)(C)C[C@H]3C3=CCC5[C@@]6(C)C[C@H](O)[C@H](O[C@@H]7O[C@H](C(=O)O)[C@@H](O)[C@H](O)[C@H]7O)[C@@](C)(CO)C6[C@H](O)C[C@@]5(C)[C@]3(C)C[C@H]4O)O[C@@H](CO)[C@@H]2O)[C@H](O)[C@H](O)[C@H]1O[C@@H]1OC[C@@H](O)[C@H](O[C@H]2OC[C@](O)(CO)[C@H]2O)[C@H]1O` (some centres not stated) the Potency was 0.122 µM (active). In the case of `COC1=CC(=O)O/C1=C(/OC)[C@@H]1O[C@H]1c1ccccc1`, the Potency is reported as 18.3 µM (active). For `C=C1C(OC2OC(CO)C(O)C(O)C2O)CC2C(C)(C)C(O)CCC2(C)C1CC/C(C)=C\COC(=O)CC(=O)O` (configuration not stated), the Potency was 4.83 µM (active).
Potency is read from the fitted curve at half-maximal effect.
